# Compound activity from PubChem.
# HEK cytotox: kills HEK 293 cells | HEK 293 viability, ATP luminescence (CellTiter-Glo), 48-72 h | Potency, µM (highest dose often 115 µM), actives largely listed as inhibitors | actives 6.6% (n = 94,000); note: nearly all actives have a fitted effect of over 60% in size
#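 HEK 293 seeded at 250 cells/well receive compound via pintool. After 48 or 72 hr at 37 degree Celsius, 5% CO2 and 95% humidity, CellTiter-Glo is dispensed and luminescence read following 10 min at room temperature.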
# NPR1 antag: antagonists of human natriuretic peptide receptor Npr1; P16066; HEK293 hNpr1 GloSensor cGMP, ANP-stimulated luminescence; Potency, µM (highest dose often 46.3 µM), usual class: inhibitors; actives 1.6% (n = 76,000); calls by dose curve; note: nearly all actives have a fitted effect of over 60% in size
#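 Compound pre-incubated 30 min at room temperature on GloSensor-loaded HEK293 cells stably carrying hNpr1 and the pGS-40F cGMP biosensor. Stimulation uses hNppA at 0.1 nM final; luminescence is taken at baseline and 20 min post-agonist.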
# 3T3 cytotox: kills NIH 3T3 cells. actives 4.3% (n = 94,000). Potency, µM (series often up to 96.7 µM), hits mostly inhibitors. NIH 3T3 viability, CellTiter-Glo ATP luminescence, 48-72 h; note: nearly all actives have a fitted effect of over 55% in size
#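 First NIH 3T3 cells are plated at 400 cells/well; next compound is pinned in; then plates incubate 48 or 72 hr at 37 °C; finally CellTiter-Glo is added and luminescence read after 10 min.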
# Luciferase inh: Photinus pyralis luciferase inhibition | P08659 | purified P. pyralis luciferase, luminescence, biochemical | Potency, µM (titrated, usually from 115 µM), actives largely listed as inhibitors | actives 2.5% (n = 76,000); note: nearly all actives have a fitted effect of over 65% in size
# Target sequence (P08659 whole entry, looked up): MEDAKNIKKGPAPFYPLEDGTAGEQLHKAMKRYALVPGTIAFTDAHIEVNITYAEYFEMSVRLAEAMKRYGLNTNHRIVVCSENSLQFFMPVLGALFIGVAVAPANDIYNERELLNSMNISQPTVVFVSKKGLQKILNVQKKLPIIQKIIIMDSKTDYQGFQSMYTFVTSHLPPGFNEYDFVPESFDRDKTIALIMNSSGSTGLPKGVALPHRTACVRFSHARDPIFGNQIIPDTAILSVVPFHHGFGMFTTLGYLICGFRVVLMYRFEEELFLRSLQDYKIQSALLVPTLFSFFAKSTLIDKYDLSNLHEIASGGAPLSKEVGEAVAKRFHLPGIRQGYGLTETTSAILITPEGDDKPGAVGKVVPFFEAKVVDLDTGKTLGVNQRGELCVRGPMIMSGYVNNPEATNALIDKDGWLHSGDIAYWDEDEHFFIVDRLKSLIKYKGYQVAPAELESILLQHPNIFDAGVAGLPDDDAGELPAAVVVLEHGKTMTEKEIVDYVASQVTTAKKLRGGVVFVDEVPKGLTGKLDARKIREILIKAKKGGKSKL
#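 FLuc 10nM, D-luciferin 10uM, ATP 10uM, Mg acetate 10mM, Tris acetate pH 7.5, Tween/BSA; cpd qHTS; enzyme added last; CCD luminescence.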
# A number is an active result; - = inactive; ? = inconclusive; . = not tested or not shown; ! = repeats disagree. A selection: hits, their analogues and other compounds. The true share with any hit is near 11%. Unless noted, calls come from the whole dose curve; as a rule, active = well fitted curve in the direction sought with a large enough effect; inconclusive = small, poorly fitted or top-dose-only effect, or another doubt; inactive = no such curve, though single readings can be large; an effect the other way counts as inactive or inconclusive.
SMILES,HEK cytotox,NPR1 antag,3T3 cytotox,Luciferase inh
O=C(C1CCCC1)N1CC2(CCCN(Cc3c[nH]c4ccccc34)C2)Cc2ccccc21 (stereo not given),22µM,.,25µM,.
O=C1CCN(Cc2cccc(F)c2)CCCC(c2nc(-c3cccnc3)no2)CCN1 (stereo not given),79µM,-,?,-
O=C1CN(C(=O)c2csc3nc(-c4ccc(C(F)(F)F)cc4)cn23)CCCN1,45µM,?,?,7.9µM
CN(C)[C@@H]1CN(Cc2ccsc2)CC[C@@H]1CNC(=O)C1CC1,-,-,-,-
COc1ccc(C(=O)N2CCC3(C2)C(=O)N(c2ccccc2)c2ccccc23)cc1 (stereo not given),?,.,-,.
COc1ccc(C(=O)NCC2Cn3cccc3CN2Cc2cccnc2)cc1 (stereo not given),?,-,?,-
Cc1noc(C)c1CN1CCNc2cc(Nc3ccccc3)ncc2C1,?,-,-,35µM
CCOc1ccccc1NC(=O)N1CCCN(S(=O)(=O)c2ccccc2)CCC(=O)NCC1,-,-,-,-
Cc1ccccc1-c1ccc2c(n1)CN(CCOc1ccccc1)C(=O)CO2,?,-,?,-
CC1Oc2ccc(NC(=O)c3cccs3)cc2CN(CCc2ccc(F)cc2)C1=O (stereo not given),?,-,-,-
O=C(NCc1ccccc1F)c1ccc2nc(-c3ccccn3)oc2c1,70.8µM,.,?,.
O=C(NC1CC1)c1cc(-c2cccc(C(F)(F)F)c2)c2nncn2n1,-,.,-,.
COc1cccc(NC(=O)c2cc(-c3ccccc3C(F)(F)F)nc3c2cnn3C)c1,22.4µM,.,?,.
O=C1Nc2ccc(-c3ccccc3)cc2C(=O)N2CCN(C(=O)NC3CCCCC3)C[C@H]12,?,-,-,-
O=C(c1ccc2ccccc2n1)N1CCC(Cc2ccc(CN3CCOCC3)cc2)CC1,35.5µM,.,?,.
Cc1ccccc1C(=O)N1CCC(C(=O)N2CCC3(CC2)CC(=O)Nc2ccccc2O3)CC1,?,.,-,.
COc1ccc(-c2c(C(=O)N3CCN(C)CC3)nc3sccn23)cc1,-,.,-,.
COc1cccc(N2C(=O)NC(=NC3CCCCC3)C23CCN(Cc2ccccc2)C3)c1 (stereo not given),-,.,-,.
Cc1cccc(-c2nc3ccc(C(=O)NCc4ccccc4F)cc3o2)n1,100µM,.,?,.
COc1ccccc1Cc1nc(-c2nnn3c2COC(c2ccc(C)cc2)C3)no1 (stereo not given),-,-,?,-
c1cnc(N2CCOCC2)c(CNCc2ccc(C3CCCCO3)o2)c1 (stereo not given),-,-,-,-
Cc1ccc(Nc2ccnc(N3CCCC3C(=O)NCCCc3ccccc3)n2)cc1 (stereo not given),40µM,.,?,.
COc1ccc(CN2C(=O)CO[C@H]3CN(Cc4c[nH]c5ccccc45)C[C@H]32)cc1,?,?,?,-
O=C(Cc1ccccc1F)N1CCC(Oc2cccc(F)c2)C1 (stereo not given),?,.,-,.
Cc1ccccc1C(=O)N1CCC2(CC1)CC(c1cccc(C(F)(F)F)c1)=NO2,31.6µM,.,?,.
SMILES,HEK cytotox,NPR1 antag,3T3 cytotox,Luciferase inh
Cc1ccsc1C(=O)N1CCCn2cc(-c3cccc(C#N)c3)nc21,?,-,-,32µM
CC(=O)Nc1cccc(-c2cnc3n[nH]c(-c4ccc(F)cc4C)c3n2)c1,20µM,-,25.1µM,-
CCC1Oc2ccc(NC(=O)Cc3ccc(OC)cc3)cc2CN(Cc2ccc(OC)cc2)C1=O (stereo not given),?,-,?,-
O=C(NCc1ccc(F)c(F)c1)c1ccc2nnc(Cc3ccc(Cl)cc3)n2c1,?,.,35µM,.
O=C1N(CCc2ccccc2)c2ccccc2C12CCN(CC1CC1)C2 (stereo not given),39.8µM!,-,?,-
COc1ccc(-c2ccccc2C(=O)N2CCC(NC(=O)Cc3ccccc3)CC2)nn1,-,.,-,.
COc1ccc(-c2nnc(C[C@@H]3C[C@@H](C(C)C)[C@H](CNCc4ccco4)C=C3C)o2)cc1,44.7µM,?,?,-
Cc1cc(-c2cc3c(cn2)CN(Cc2ccccc2F)CCN3)ccn1,71µM,-,?,25µM
O=C(NCc1ccc(F)cc1)c1nc2sccn2c1-c1cccnc1,-,.,-,.
O=C1CC(c2noc(Cc3ccc(F)cc3)n2)CN1c1ccc(F)c(Cl)c1 (stereo not given),22µM,-,18µM,-
CC1=C[C@@H](CNC(=O)COc2ccccc2)[C@H](C(C)C)C[C@H]1Cc1nnc(-c2cncn2C)o1,50µM,-,?,-
O=C(c1ccc(Cl)cc1)N1CCC(n2cnnc2-c2ccccc2)CC1,-,-,-,-
COc1ccc(-c2cc(-c3ccc(OC)c(OC)c3)cn3cncc23)cc1,71µM,-,40µM,-
Cc1ccccc1C(=O)N1CCC(CCC(=O)N2CCN(c3ccccn3)CC2)CC1,?,-,-,32µM
O=C(c1ccc2cc[nH]c2c1)N1CCC(N2CC(OCC3CC3)C23CCCCC3)CC1 (stereo not given),50.1µM,-,?,-
COc1ncccc1-c1nc(-c2c(C)noc2C)cc2c1cc(-c1ccccc1)n2C,28µM,-,25µM,-
C[C@@H](N)C(=O)N1CCC(C(=O)Nc2cccc(-c3cccc(Cl)c3)c2)CC1,39.8µM,-,28.2µM,-
CC(=O)Nc1ccc(CN2CCCC(c3nc4ccc(F)cc4c(=O)[nH]3)C2)cc1 (stereo not given),?,-,?,-
CN(C)C(=O)NC1CCCN(Cc2ccc(-c3cncnc3)cc2)C1 (stereo not given),?,.,-,.
COc1ccc(C(=O)N2CCN(c3cc(-c4ccc(F)cc4)[nH]n3)CC2)cc1OC,?,?,?,-
OCC1CN(Cc2ccc(Br)cc2)CC12CCNCC2 (stereo not given),39.8µM,-,39.8µM,-
O=C(CCc1ccc(CC2CCN(Cc3ccncc3)CC2)cc1)NC1CC1,?,.,-,.
COc1ccc(-c2ccccc2C(=O)NC2CCC2)nn1,-,.,-,.
COCCNc1nc(-c2c(C)noc2C)cc2cc(C(C)C)oc12,71µM,-,?,-
COc1ccc(NC(=O)O[C@@H]2CO[C@H]3[C@@H]2OC[C@@H]3NS(=O)(=O)c2ccccc2C#N)cc1,-,-,-,-
O=C(NCCNC(=O)c1cccc(-c2ccsc2)c1)c1ccc(C(F)(F)F)cc1,-,.,-,.
O=C(O)COc1ccc(-c2nccc3c2C(=O)N(Cc2c[nH]c4ccccc24)CC(COc2ccc(F)cc2F)O3)cc1 (stereo not given),-,-,?,45µM
COCCOCc1nc(C2CCN(C(=O)Nc3ccc(OC)c(F)c3)CC2)no1,-,-,-,-
CC(C)(C)NC(=O)N1CCCC(c2nc(CCOc3ccc(F)cc3)no2)C1 (stereo not given),?,-,-,-
